As usually defined, the AC50 is the concentration giving half of the maximal activity seen.

These results are taken from PubChem BioAssay (EPA / NIEHS).

Assay [1] deals with Estrogen receptor (Homo sapiens) (UniProt P03372). In words: OT_ERa_GFPERaERE_0480: Odyssey Thera (OT) 8-hour HeLa Transcription Induction Assay for Estrogen Receptor (AID 2283381; active means hit-call score of the fitted dose curve at least 0.9, where 1 is the maximum; inactive means score below 0.9). An outline of the steps: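 Fluorescence microscopy with high-content image analysis measures ERE-driven GFP induction in HeLa cells at 8 h post-dose. Increases fitted against DMSO baseline.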
For assay [2] the target is unchanged. The assay is described as follows: OT_ERa_GFPERaERE_0120: Odyssey Thera (OT) 2-hour HeLa Transcription Induction Assay for Estrogen Receptor (AID 2283382). In short, it runs like this: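 Fluorescence-microscopy images of the GFP-ERα/ERE reporter, scored by high-content image algorithms, give the readout. HeLa exposure lasted 2 h, and only signal increase over DMSO was fitted.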

Assay [3] has as its target Bile acid receptor (Homo sapiens) (UniProt Q96RI1). The assay is described as follows: OT_FXR_FXRSRC1_0480: Odyssey Thera (OT) 8-hour HEK293T Protein-Complementation Assay for Farnesoid X receptor/SRC-1 Co-activator (AID 2283383). In short, it runs like this: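 Binding of FXR to coactivator SRC-1 was read as fluorescence from a reconstituted split reporter in HEK293T cells, 8 h after chemical addition. Only increases in signal versus DMSO were fit.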

The target is the same in assay [4]. The assay is described as follows: OT_FXR_FXRSRC1_1440: Odyssey Thera (OT) 24-hour HEK293T Protein-Complementation Assay for Farnesoid X receptor/SRC-1 Co-activator (AID 2283384). In short, it runs like this: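 Protein-fragment complementation: FXR and SRC-1 fused to reporter fragments that reassemble on interaction, read by fluorescence intensity. Human HEK293T cells measured 24 h post-dose; positive-direction fit versus DMSO.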

Assay [5] addresses Retinoic acid receptor RXR-alpha (Homo sapiens) (UniProt P19793). In words: OT_NURR1_NURR1RXRa_0480: Odyssey Thera (OT) 8-hour HEK293T Protein Complementation Assay for Nurr1/retinoid X receptor (RXR) (AID 2283385). In short, it runs like this: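 Interaction of Nurr1 with RXRα read as reconstituted reporter fluorescence in a HEK293T fragment-complementation system, 8 h post-treatment; increase over DMSO baseline analysed.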

Assay [6] has the same target. In words: OT_NURR1_NURR1RXRa_1440: Odyssey Thera (OT) 24-hour HEK293T Protein Complementation Assay for Nurr1/retinoid X receptor (RXR) (AID 2283386). In short, it runs like this: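 Gain in fluorescence, fitted relative to DMSO, reflects Nurr1–RXRα association in HEK293T cells after 24 h dosing. Bait and prey are each linked to a reporter-protein fragment that reassembles on interaction.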

Assay [7] concerns the target Peroxisome proliferator-activated receptor gamma (Homo sapiens) (UniProt P37231). The assay is described as follows: OT_PPARg_PPARgSRC1_0480: Odyssey Thera (OT) 8-hour Protein-Complementation Assay for Peroxisome Proliferator-activated Receptor Gamma / SRC-1 Co-activator (AID 2283387).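 Further: nuclear to cytoplasmic split Venus YFP fluorescence ratio reporting PPARg SRC-1 interaction.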 In short, it runs like this: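 Protein-fragment complementation in HEK293T: Venus YFP halves (residues 1-158, 159-239, mutated to IFP1/IFP2) fused to PPARg/SRC-1. 8 h exposure; N/C ratio at 488 nm; DMSO negative control.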

For assay [8] the target is unchanged. The assay is described as follows: OT_PPARg_PPARgSRC1_1440: Odyssey Thera (OT) 24-hour Protein-Complementation Assay for Peroxisome Proliferator-activated Receptor Gamma/ SRC-1 Co-activator (AID 2283388).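 Further: nuclear to cytoplasmic ratio of reconstituted Venus YFP fluorescence in fixed imaged cells.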 An outline of the steps:
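Protein-fragment complementation between PPARg and coactivator SRC-1 was measured by fluorescence imaging in transiently transfected HEK293T cells after 24 h treatment. Signal was quantified as N/C ratio in the 488 nm channel, with DMSO as negative control.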

Assay [9] in a line: CEETOX_H295R_OHPREG: CeeTox H295R High-throughput Steroidogenesis Assay for OH-Pregnenolone (OHPREG) (AID 2283434; active means hit-call score of the fitted dose curve at least 0.9, where 1 is the maximum; inactive means score below 0.9). Conditions: actives raise or lower the signal. An outline of the steps:
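H295R, 10 uM forskolin pre-stim 48 h; test chemical 48 h, 0.1% DMSO final. MTBE extraction, reverse-phase C18 HPLC-ESI+ MS/MS of medium. Gain/loss vs DMSO; viability by MTT in same wells.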

Assay [10] can be described thus: CEETOX_H295R_11DCORT: CeeTox H295R High-throughput Steroidogenesis Assay for 11-Deoxycortisol (11DCORT) (AID 2283432; active means hit-call score of the fitted dose curve at least 0.9, where 1 is the maximum; inactive means score below 0.9). The settings on record: actives raise or lower the signal. In short, it runs like this:
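Adrenal carcinoma line H295R, run per OECD 456 with minor changes, was forskolin-stimulated (10 uM, 48 h) before a 48 h chemical exposure at 0.1% DMSO. Secreted 11-deoxycortisol was quantified by HPLC-MS/MS.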

“And” between values parts separate entries of the source, which are not always exact repeats. Identical values can stand only once. Results filed as inconclusive are left out. The source made the active and inactive calls. How the source made its calls, unless noted: active means hit-call score of the fitted dose curve at least 0.9, where 1 is the maximum; inconclusive means response in the unintended direction; inactive means score below 0.9.

Retinoic acid receptor RXR-alpha (Homo sapiens), sequence (P19793 whole entry, looked up, the tested form may be a part): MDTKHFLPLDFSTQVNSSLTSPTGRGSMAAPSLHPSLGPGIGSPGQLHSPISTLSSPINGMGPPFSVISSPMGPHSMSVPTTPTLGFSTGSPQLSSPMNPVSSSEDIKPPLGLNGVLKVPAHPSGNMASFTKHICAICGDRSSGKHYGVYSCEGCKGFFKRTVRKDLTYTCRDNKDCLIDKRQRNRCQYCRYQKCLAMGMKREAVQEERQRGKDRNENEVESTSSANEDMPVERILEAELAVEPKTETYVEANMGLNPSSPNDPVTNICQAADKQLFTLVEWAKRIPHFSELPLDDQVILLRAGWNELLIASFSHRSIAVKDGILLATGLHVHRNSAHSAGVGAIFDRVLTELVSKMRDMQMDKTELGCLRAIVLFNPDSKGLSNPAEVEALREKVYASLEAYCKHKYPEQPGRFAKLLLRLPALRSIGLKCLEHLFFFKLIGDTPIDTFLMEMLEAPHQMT
Peroxisome proliferator-activated receptor gamma (Homo sapiens), sequence (P37231 whole entry, looked up, the tested form may be a part): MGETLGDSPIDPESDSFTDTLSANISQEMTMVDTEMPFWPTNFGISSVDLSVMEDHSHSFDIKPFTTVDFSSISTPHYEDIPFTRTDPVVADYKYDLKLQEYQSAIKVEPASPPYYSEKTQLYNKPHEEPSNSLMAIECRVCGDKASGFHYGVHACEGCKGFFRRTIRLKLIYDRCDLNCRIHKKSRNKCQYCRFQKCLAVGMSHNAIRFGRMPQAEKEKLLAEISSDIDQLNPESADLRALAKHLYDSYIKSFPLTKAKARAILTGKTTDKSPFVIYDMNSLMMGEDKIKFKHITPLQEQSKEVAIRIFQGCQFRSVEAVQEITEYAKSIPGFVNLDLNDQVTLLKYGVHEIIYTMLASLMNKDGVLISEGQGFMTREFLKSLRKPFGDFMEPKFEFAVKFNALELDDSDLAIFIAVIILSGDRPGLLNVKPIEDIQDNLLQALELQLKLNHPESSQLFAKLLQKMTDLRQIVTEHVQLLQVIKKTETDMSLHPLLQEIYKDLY
Estrogen receptor (Homo sapiens), sequence (P03372 whole entry, looked up): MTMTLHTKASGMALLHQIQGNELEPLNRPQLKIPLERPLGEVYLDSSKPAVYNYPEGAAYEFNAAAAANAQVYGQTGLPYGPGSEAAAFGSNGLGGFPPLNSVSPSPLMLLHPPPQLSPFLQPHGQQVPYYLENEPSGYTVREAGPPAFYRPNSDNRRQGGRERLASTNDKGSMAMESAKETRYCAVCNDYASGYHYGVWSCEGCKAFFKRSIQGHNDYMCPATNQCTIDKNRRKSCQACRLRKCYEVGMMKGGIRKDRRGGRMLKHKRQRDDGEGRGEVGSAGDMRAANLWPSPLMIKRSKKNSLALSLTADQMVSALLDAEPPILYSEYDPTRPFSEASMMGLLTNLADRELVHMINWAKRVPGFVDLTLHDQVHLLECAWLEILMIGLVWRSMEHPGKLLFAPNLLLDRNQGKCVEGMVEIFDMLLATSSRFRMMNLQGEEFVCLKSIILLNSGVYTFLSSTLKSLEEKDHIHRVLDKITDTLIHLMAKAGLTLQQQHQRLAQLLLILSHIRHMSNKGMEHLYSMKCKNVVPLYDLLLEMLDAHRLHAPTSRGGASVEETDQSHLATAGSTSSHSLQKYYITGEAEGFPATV
Bile acid receptor (Homo sapiens), sequence (Q96RI1 whole entry, looked up): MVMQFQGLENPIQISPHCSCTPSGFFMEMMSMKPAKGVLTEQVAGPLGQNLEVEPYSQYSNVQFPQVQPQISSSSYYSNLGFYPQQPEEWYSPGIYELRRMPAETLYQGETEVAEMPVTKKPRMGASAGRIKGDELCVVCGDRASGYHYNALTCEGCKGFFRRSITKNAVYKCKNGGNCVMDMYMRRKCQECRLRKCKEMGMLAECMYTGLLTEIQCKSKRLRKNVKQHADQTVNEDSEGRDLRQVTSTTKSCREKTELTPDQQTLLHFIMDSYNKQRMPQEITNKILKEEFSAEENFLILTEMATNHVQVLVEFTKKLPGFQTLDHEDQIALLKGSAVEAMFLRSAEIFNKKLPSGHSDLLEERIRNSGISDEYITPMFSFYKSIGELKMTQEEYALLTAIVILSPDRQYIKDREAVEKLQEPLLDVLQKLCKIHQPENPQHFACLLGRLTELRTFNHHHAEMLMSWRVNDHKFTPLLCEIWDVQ

In the case of `CCN(CC)C(=O)C(C)Oc1cccc2ccccc12` (stereo unspecified), the molecule was called inactive in assay [1], in [2], in assay [5], in [6], in assay [7] and in assay [8]. The outcome in [9] was inactive. In addition, the AC50 is 32.6 µM (active) in assay [3] and 31.3 µM (active) in assay [4].
With `COC(=O)NC(=S)Nc1ccccc1NC(=S)NC(=O)OC`, the molecule was called inactive in assay [1], in assay [2], in [3], in assay [4], in [6] and in assay [7]. For the same molecule, the molecule was classed as inactive in assay [8], in assay [10] and in assay [9].
For the molecule `CCOc1cc(C(C)(C)C)ccc1C1COC(c2c(F)cccc2F)=N1` (stereo unspecified), the molecule was called inactive in assay [1], in assay [2], in [5], in assay [7] and in assay [8]. For the same molecule, the AC50 is 1.27 µM (active) in assay [3]; 31.6 µM (active) in assay [4]; 18.5 µM (active) and 20.6 µM (active) in [6].
`COCC(=O)N(c1c(C)cccc1C)C(C)C(=O)OC` (stereo unspecified): the call in assay [1], in assay [2], in assay [3], in [4], in assay [5] and in assay [6] was inactive. For the same molecule, the call in assay [7], in [8] and in [9] was inactive.
For `CS(=O)(=O)c1ccc(C(=O)C2C(=O)CCCC2=O)c([N+](=O)[O-])c1`, the result in assay [1], in assay [2], in [3], in assay [4], in assay [5] and in assay [7] was inactive. Further, the molecule was called inactive in assay [8].
Turning to `CCC(C)n1c(=O)[nH]c(C)c(Br)c1=O` (stereo unspecified), the call in [1], in assay [2], in assay [3], in assay [4], in assay [5] and in assay [6] was inactive. In addition, the call in assay [7], in assay [8] and in assay [9] was inactive.
Consider `CO/N=C(/C1=NOCCO1)c1ccccc1Oc1ncnc(Oc2ccccc2Cl)c1F`, for which the call in assay [1], in assay [2], in assay [5], in assay [7] and in [8] was inactive. Further, the AC50 in assay [3] was 12.4 µM (active); in assay [4], 12.7 µM (active).
As to `COCc1cnc(C2=NC(C)(C(C)C)C(=O)N2)c(C(=O)O)c1` (stereo unspecified), the molecule was classed as inactive in assay [1], in assay [2], in assay [4], in [5], in assay [6] and in assay [7]. Further, the result in assay [8], in assay [10] and in assay [9] was inactive.
In the case of `COC(=O)c1c(C(F)F)nc(C(F)(F)F)c(C2=NCCS2)c1CC(C)C`, the call in assay [1], in [2], in [5], in assay [6], in assay [7] and in assay [8] was inactive.
In the case of `Nc1c(Cl)c(Cl)nc(C(=O)O)c1Cl`, the outcome in assay [1], in assay [2], in [5], in assay [6], in assay [7] and in [8] was inactive.
Consider `CNC(=O)N(C)c1nnc(C(C)(C)C)s1`, for which the molecule was called inactive in [1], in assay [2], in [5], in assay [6], in assay [7] and in assay [8].
For the molecule `C=C(C)CN(CC)c1c([N+](=O)[O-])cc(C(F)(F)F)cc1[N+](=O)[O-]`, the molecule was called inactive in [1], in assay [5], in assay [6], in assay [7] and in assay [8]. Besides, in assay [2], the AC50 was 12.1 µM (active).
As to `CCCCC(O)(Cn1cncn1)c1ccc(Cl)cc1Cl` (stereo unspecified), the molecule was classed as inactive in assay [1], in assay [3], in [7] and in assay [8]. Further, the AC50 is 77.5 µM (active) in [2] and 34.9 µM (active) in assay [4].
Turning to `CC1(C)C(C(=O)OC(C#N)c2cccc(Oc3ccccc3)c2)C1(C)C` (stereo unspecified), the result in [1], in assay [2], in assay [5], in assay [6], in assay [7] and in assay [8] was inactive. In addition, the AC50 in [3] is 2.05 µM (active); in assay [4], 5.39 µM (active).
Turning to `COC(=O)N(C(=O)N1CO[C@@]2(C(=O)OC)Cc3cc(Cl)ccc3C2=N1)c1ccc(OC(F)(F)F)cc1`, the result in [1], in assay [2], in assay [5], in assay [6], in [7] and in assay [8] was inactive.
On to `Cc1nc(N(C)C)nc(OC(=O)N(C)C)c1C`, for which the molecule was classed as inactive in [1], in assay [2], in assay [4], in assay [5], in [6] and in [7]. Besides, the outcome in assay [8], in [10] and in [9] was inactive.
As for `Cc1cnc(C2=NC(C)(C(C)C)C(=O)N2)c(C(=O)O)c1` (stereo unspecified), the molecule was classed as inactive in assay [1], in assay [2], in assay [5], in assay [6], in assay [7] and in [8].
